GPR151 ag: activates the human receptor GPR151; Q8TDV0; PathHunter beta-arrestin GPR151 cells, luminescence; activation, % at 11.2 µM; actives 1% (n = 650,000); AID 1508602; in the data active = activation above about 4.9%;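 note: 0% = median of compound wells and 100% = cells with positive control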
TEAD-YAP block: TEAD-YAP interaction inhibition; HEK-TIYL cells, TEAD-Gal4/YAP UAS-luciferase luminescence; inhibition, % at 9.12 µM; actives 1.4% (n = 640,000); AID 1259422; in the data active = inhibition above about 32%;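 note: 0% = median of test compound wells and 100% = reference inhibitor wells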
MITF inh: inhibitors of human MITF | AlphaScreen MITF homodimerization, bead proximity signal | inhibition, % at 2.6 µM | actives 0.91% (n = 650,000); in the data active = inhibition above about 50%;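 note: 0% = vehicle wells with protein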
Target sequence (O75030 whole entry, looked up): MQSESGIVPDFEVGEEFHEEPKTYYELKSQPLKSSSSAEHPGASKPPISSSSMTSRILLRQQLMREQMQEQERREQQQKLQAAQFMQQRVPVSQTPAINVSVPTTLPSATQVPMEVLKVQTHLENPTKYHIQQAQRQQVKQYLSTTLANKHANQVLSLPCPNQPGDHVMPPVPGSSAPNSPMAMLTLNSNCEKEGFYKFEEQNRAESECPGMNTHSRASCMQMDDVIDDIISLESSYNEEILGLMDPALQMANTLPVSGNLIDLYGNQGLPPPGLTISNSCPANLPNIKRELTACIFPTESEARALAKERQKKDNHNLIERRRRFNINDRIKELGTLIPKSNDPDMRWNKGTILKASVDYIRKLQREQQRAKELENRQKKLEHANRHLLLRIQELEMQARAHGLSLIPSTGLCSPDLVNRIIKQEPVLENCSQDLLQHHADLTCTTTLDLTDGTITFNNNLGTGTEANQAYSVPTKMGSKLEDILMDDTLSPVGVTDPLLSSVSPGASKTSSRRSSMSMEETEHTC
FBW7 activator: human FBW7 E3 ligase activation, primary screen | Q969H0 | AlphaScreen FBW7–phospho-cyclin E peptide binding, activator screen | normalized activity (activation), % at 26.1 µM | actives 0.13% (n = 650,000); in the data active = normalized activity above about 1.9%;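 note: purified mutant Fbw7 with reduced substrate affinity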
MITF confirm: human MITF inhibition, confirmation | shares compounds with MITF inh | AlphaScreen MITF homodimerization, biotin/His-MITF beads | inhibition, % at 2.6 µM | actives 16% (n = 4,700);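 active = inhibition above a cutoff derived from the DMSO control wells, cut at about 28% in these data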;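 note: 0% = MITF dimer wells with DMSO only; inhibitors lower the bead chemiluminescence by keeping MITF from dimerizing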
AlphaScreen intf2: optically interferes with AlphaScreen signal. shares compounds with MITF inh. actives 7.6% (n = 4,700). inhibition, % at 2.6 µM. LysRS AlphaScreen counterscreen, signal interference, triplicate;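 active = inhibition above a cutoff derived from the DMSO control wells, cut at about 30% in these data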
* = called active by the depositor; x = no result given. Hits are enriched below; roughly 3.4% of the tested compounds scored in any of these assays.

SMILES	GPR151 ag	TEAD-YAP block	MITF inh	FBW7 activator	MITF confirm	AlphaScreen intf2
CCOc1ccc(OCCN2CCOCC2)cc1	1	-18	76*	0	10	15
COC(=O)c1ccc(CN2CCN(Cc3nc4ccccc4[nH]3)CC2)o1	5	3	73*	0	4	21
Cc1ccc(N2C(=O)CC(Sc3nc(C)cc(C)n3)C2=O)cc1 (stereo not drawn)	1	19	-6	0	x	x
CN1CCCN(Cc2c(F)cccc2F)CC1	0	0	78*	1	-9	-7
CCC1Sc2cc(S(=O)(=O)CCC(=O)N(CC)c3cccc(C)c3)ccc2NC1=O (stereo not drawn)	3	22	4	0	x	x
CCN1CCN(CCCOc2cc(C)c(Cl)cc2C)CC1	-1	2	64*	0	3	11
CC1CCCC(C)N1C(=O)c1cc2n(n1)C(C(F)(F)F)CC(c1ccc(Cl)c(Cl)c1)N2 (stereo not drawn)	-1	-3	59*	0	-10	-7
O=C(Nc1ccc(I)cc1)c1cccc(S(=O)(=O)N2CCOCC2)c1	2	8	12	0	x	x
CC(=O)Nc1ccc(N=Nc2ccccc2)s1	-1	-42	4	-1	x	x
CCc1ccc(NC(=O)CSC2=C(C#N)C(c3cccs3)C(C(=O)Nc3ccccc3OC)=C(C)N2)cc1 (stereo not drawn)	-2	14	5	0	x	x
COc1ccc(C(=O)Nc2ccnn2C2CCN(C(=O)c3ccnn3C)CC2)cc1	-1	-14	6	0	x	x
Cc1ccc(C(=O)NN(C)C)o1	0	-4	91*	0	4	12
O=C(CSc1nc(NCCc2ccccc2)c2ccccc2n1)Nc1nccs1	-2	-3	2	0	x	x
CCN1CCN(CC(=O)c2ccc(OC(F)F)cc2)CC1	1	-1	78*	0	9	18
CCN(CC)S(=O)(=O)c1cccc(C(=O)Oc2cccc(NC(=O)c3cccc(OC)c3)c2)c1	-4	26	-2	0	x	x
COc1cc(CN2CCC(N3CCN(C)CC3)CC2)cc(OC)c1OC	0	-1	87*	0	-14	-5
O=C(c1ccc(F)cc1)N1CCN(Cc2ccncc2)CC1	0	-5	63*	0	10	-7
CCCCc1ccc(C2=N/C(=C\c3ccc(C)cc3)C(=O)O2)cc1	0	-4	-6	0	x	x
COCCNCCCCOc1c(Cl)cc(C)cc1Br	-1	2	41	0	x	x
N#Cc1cccc(S(=O)(=O)Nc2ccccc2F)c1	-1	-1	2	0	x	x
CCC(C)NCCOc1ccccc1[N+](=O)[O-] (stereo not drawn)	1	12	33	0	x	x
COc1cccc(CN2CCN(CC3CC=CCC3)CC2)c1OC (stereo not drawn)	-1	7	81*	0	12	19
N#Cc1cc2cc3c(cc2nc1SCC(=O)Nc1cccc(F)c1)OCCO3	0	-3	14	0	x	x
N#C/C(=C\c1nn(CCO)c(N)c1C#N)c1ccco1	0	-5	46	0	x	x
COc1ccccc1/C=C/CN1CCC2(CCC(CNC(=O)C3CCOCC3)O2)CC1 (stereo not drawn)	-1	3	21	1	x	x
SMILES	GPR151 ag	TEAD-YAP block	MITF inh	FBW7 activator	MITF confirm	AlphaScreen intf2
COc1ccccc1Cn1c(=S)[nH]c2cc(C(=O)N3CCCCC3)ccc2c1=O	-1	10	16	1	x	x
CC(=O)c1c(C)[nH]c(C(=O)COC(=O)CCCN2C(=O)c3ccccc3C2=O)c1C	0	6	7	0	x	x
O=C(c1cccc(F)c1)N1CCN(Cc2ccc(F)cc2)CC1	0	-2	66*	0	-5	2
COC(=O)c1sccc1NC(=S)Nc1ccc(F)cc1	0	-4	-5	0	x	x
CN(C(=O)Cc1nc(N)n[nH]1)C1(C(=O)Nc2ccccc2)CCCCC1	-1	-4	64*	-1	92*	101*
CCN1CCN(CC(=O)NCc2ccc(F)cc2)CC1	2	3	79*	0	3	14
CC1=CC(C)(C)NC(=S)N1c1cc(Cl)cc(Cl)c1	-1	-4	58*	0	10	18
Cc1c(Cl)cccc1NC(=O)Cn1cnc2scc(-c3ccccc3)c2c1=O	4	9	4	0	x	x
CN(C)CCN1C(=O)C(=O)/C(=C(\O)c2ccc(F)cc2)C1c1ccc(F)cc1 (stereo not drawn)	0	-6	11	0	x	x
O=C(CN1CCN(Cc2cccc3ccccc23)CC1)c1ccco1	-1	-1	67*	0	6	10
CCOC(=O)N1CCN(C(=O)Cn2cnc3ccccc32)CC1	1	7	0	0	x	x
CCC(C)c1ccccc1OCCOCCN(C)C (stereo not drawn)	1	0	86*	0	13	14
O=[N+]([O-])c1ccccc1OCCCn1cnc2ccccc21	1	-72	60*	0	11	13
COc1ccc(C[C@@H]2NC(=O)[C@H]3CN(C(=O)Oc4ccc(F)cc4)CCN3C2=O)cc1	0	10	-10	0	x	x
Clc1cc(Cl)c(OCCCN2CCNCC2)c(Cl)c1	2	-4	56*	-1	-10	-2
CC(=O)OCCNc1cc(SCc2ccccc2)c2nonc2c1[N+](=O)[O-]	0	2	16	0	x	x
Oc1c(C2CCCCC2)cccc1C1CCCCC1	2	4	60*	0	0	11
Fc1ccccc1COc1ccc(Br)cc1/C=N/n1cnnc1	-1	-2	-24	0	x	x
Cc1[nH]n(-c2nc3ccccc3[nH]2)c(=O)c1C1OC(=O)c2ccccc21 (stereo not drawn)	-1	13	91*	0	71*	100*
O=C(Nc1ccc(O)c(-c2nc3ccccc3s2)c1)c1cccc(Oc2ccccc2)c1	1	0	61*	0	3	1
Cc1ccc(N(C)S(=O)(=O)c2ccc3[nH]cc(C(=O)N4CCCCCC4)c(=O)c3c2)cc1C	-1	3	7	1	x	x
Fc1ccc(OCCN2CCNCC2)cc1	2	10	60*	0	-11	-4
COc1cc(CN2CCN(CCO)CC2)cc(Br)c1O	0	-2	67*	0	-2	9
CC(C)C(NS(C)(=O)=O)c1nnc2n1CCN(Cc1ccc3ncccc3c1)CC2 (stereo not drawn)	-1	9	-1	0	x	x
O=C1c2ccc(-c3nc4ccccc4c(=O)o3)cc2C(=O)N1c1ncc([N+](=O)[O-])s1	1	1	56*	0	-10	-7
Cc1cc(C)nc(Nc2ccc([N+](=O)[O-])cc2)n1	3	-1	69*	0	1	14
CC(C)(C)C(=O)CN1C(=O)C(=O)c2ccccc21	1	8	1	0	x	x
Cc1ccc(S(=O)(=O)N2CCN(CC(=O)Nc3cc(Cl)ccc3C)CC2)cc1C	4	3	53*	0	-10	-6

Source: PubChem BioAssay (The Scripps Research Institute Molecular Screening Center)
